Measured values: PubChem BioAssay AID2284102 (EPA ToxCast)
Inconclusive results are not listed. Calls of active or inactive are those of the source. Rule for the calls: active = hit-call score of the fitted dose curve at least 0.9, where 1 is the maximum; inconclusive = response in the unintended direction; inactive = score below 0.9.

Target: Tyrosine-protein kinase Lyn (Homo sapiens) (UniProt P07948)
Assay: ERF_FR_ENZ_hLYN: Eurofins (ERF) Enzymatic Radiometric [Km ATP] KinaseProfiler LeadHunter Assay for human LYN Tyrosine Kinase
Method: ERF_FR_ENZ_hLYN is a biochemical, single-readout assay that uses extracted gene-proteins in a cell-free assay. Measurements were taken 0.5 hour after chemical dosing in a 96-well plate. See LYN (B) Human TK Kinase Enzymatic HTRF Assay [Km ATP], Cerep.ERF_FR_ENZ_hLYN is an assay component calculated from the ERF_FR_ENZ_hLYN assay. It is designed to measure enzyme activity using a type of enzyme reporter as detected by fluorescence intensity with HTRF technology.Data from the assay component ERF_FR_ENZ_hLYN was analyzed at the assay endpoint, ERF_FR_ENZ_hLYN, in the positive analysis fitting direction relative to DMSO as the negative control and baseline of activity. Using a type of enzyme reporter, loss-of-signal activity can be used to understand changes in enzymatic activity as they relate to gene LYN. To generalize the intended target to other relatable targets, this assay endpoint is annotated to the kinase intended target family, where the subfamily is non-receptor tyrosine kinase.
Lyn (h) is incubated with 50 mM Tris pH 7.5, 0.1 mM EGTA, 0.1 mM Na3VO4, 0.1% […], 0.1 mg/mL poly(Glu, Tyr) 4:1, 10 mM MgAcetate and [gamma-33P]-ATP (specific activity and concentration as required). The reaction is initiated by the addition of the Mg/ATP mix. After incubation for 40 minutes at room temperature, the reaction is stopped by the addition of phosphoric acid to a concentration of 0.5%. An aliquot of the reaction is then spotted onto a filter and washed four times for 4 minutes in 0.425% phosphoric acid and once in methanol prior to drying and scintillation counting.Compound should be supplied in 100% DMSO.We require a stock solution at a concentration of at least 50x higher than the Final Assay Concentration of your cpd. A 10mM stock is also acceptable.When ordering fewer than 60 kinase assays, we need 120uL of 50x concentrated stock. For more than 60 assays, we need 420 uL of 50xcc stock. Please apply the conversion if you provide 10mM stock solution or compounds in powder form (pre-weighed is required) From 50 cpds supplied as solids, the TAT will be extended.

Tyrosine-protein kinase Lyn (Homo sapiens), sequence (P07948 whole entry, looked up): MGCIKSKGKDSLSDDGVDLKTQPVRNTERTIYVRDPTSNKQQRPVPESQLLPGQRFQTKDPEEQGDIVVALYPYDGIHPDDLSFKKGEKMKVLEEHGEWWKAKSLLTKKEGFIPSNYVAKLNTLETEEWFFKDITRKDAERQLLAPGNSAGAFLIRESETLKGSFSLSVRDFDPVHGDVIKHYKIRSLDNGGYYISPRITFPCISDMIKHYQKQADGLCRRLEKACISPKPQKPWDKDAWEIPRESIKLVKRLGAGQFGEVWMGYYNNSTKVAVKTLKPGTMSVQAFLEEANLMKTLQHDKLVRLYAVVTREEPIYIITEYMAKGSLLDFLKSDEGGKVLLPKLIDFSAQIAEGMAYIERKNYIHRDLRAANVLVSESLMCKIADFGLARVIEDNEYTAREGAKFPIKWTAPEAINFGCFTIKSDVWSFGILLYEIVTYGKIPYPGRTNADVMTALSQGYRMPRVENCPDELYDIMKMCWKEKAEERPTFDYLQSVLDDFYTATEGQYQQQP

AC50, active:
O=C(/C=C/c1ccc(O)cc1)CC(=O)/C=C/c1ccc(O)cc1 2.6 µM
COc1cc(CCC(=O)CC(=O)CCc2ccc(O)c(OC)c2)ccc1O 2.36 µM
COc1cc(/C=C/C(=O)CC(=O)/C=C/c2ccc(O)c(OC)c2)ccc1O 0.0246 µM
